Experimental data: PubChem BioAssay (NCI)
The panel holds about 83,000 compounds, 20% with a hit somewhere; the sample as a whole holds those more often.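 In brief: 96-well plates, 48 h treatment, single concentration, percent growth endpoint.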 Unmarked numbers belong to inactive results. The source made the active and inactive calls. The calls were made as follows: active = growth percent below 10; inactive = the rest.

Legend:
Experiment in all cases: NCI-60 one-dose screen, 48 h (100 = growth as untreated, 0 = no growth, -100 = all killed)
SK-MEL-2 melanoma = conditions: 10 µM unless noted
EKVX NSCLC = conditions: 10 µM unless noted
SN12C renal = conditions: 10 µM unless noted
UO-31 renal = conditions: 10 µM unless noted
TK-10 renal = conditions: 10 µM unless noted
ACHN renal = conditions: 10 µM unless noted
CAKI-1 renal = conditions: 10 µM
A498 renal = conditions: 10 µM unless noted
CCRF-CEM leukemia = conditions: 10 µM unless noted
MOLT-4 leukemia = conditions: 10 µM unless noted
SR leukemia = conditions: 10 µM unless noted
RPMI-8226 leukemia = conditions: 10 µM unless noted
OVCAR-8 ovarian = conditions: 10 µM unless noted
OVCAR-5 ovarian = conditions: 10 µM unless noted
OVCAR-4 ovarian = conditions: 10 µM unless noted
SK-OV-3 ovarian = conditions: 10 µM unless noted
IGROV1 ovarian = conditions: 10 µM unless noted
OVCAR-3 ovarian = conditions: 10 µM unless noted
HS 578T breast = conditions: 10 µM unless noted
NCI/ADR-RES ovarian = conditions: 10 µM unless noted

| Structure (SMILES) | growth (SK-MEL-2 melanoma) | growth (EKVX NSCLC) | growth (SN12C renal) | growth (UO-31 renal) | growth (TK-10 renal) | growth (ACHN renal) | growth (CAKI-1 renal) | growth (A498 renal) | growth (CCRF-CEM leukemia) | growth (MOLT-4 leukemia) | growth (SR leukemia) | growth (RPMI-8226 leukemia) | growth (OVCAR-8 ovarian) | growth (OVCAR-5 ovarian) [%] | growth (OVCAR-4 ovarian) | growth (SK-OV-3 ovarian) | growth (IGROV1 ovarian) | growth (OVCAR-3 ovarian) | growth (HS 578T breast) | growth (NCI/ADR-RES ovarian) |
| --- | --- | --- | --- | --- | --- | --- | --- | --- | --- | --- | --- | --- | --- | --- | --- | --- | --- | --- | --- | --- |
| Oc1ccccc1-c1nnc(SCc2ccc(O)c3ncccc23)o1 | 34.1% | 53.1% | 18.5% | 14.7% | 43.9% | 25.4% | 25.3% | 81.7% | 28.1% | 36.3% | 43.3% | 13.5% | 26.4% | 68.4 | 35.9% | 19.5% | 53% | 29.7% | 6.2% (active) | 49% |
| O=c1oc2ccc(-c3ccc(F)cc3F)cc2c(=O)n1-c1ccc(F)c(F)c1 | -14.3% (active) | 9.2% (active) | 2.02% (active) | -12.4% (active) | 10.8% | 2.6% (active) | -15.4% (active) | -42.6% (active) | 16.4% | 6.43% (active) | 27.5% | -19.1% (active) | 8.19% (active) | 12.9 | 9.07% (active) | 6.15% (active) | 15.1% | 5.59% (active) | 1.72% (active) | 3.65% (active) |
| CCN(CC)CCCC(C)NCC(=O)NC(c1ccc2c(c1)OCO2)c1cc(Cl)c2cccnc2c1O (stereo not drawn) | 81.4% | 26% | 38.1% | 3.38% (active) | 45.6% | 25.2% | 1.43% (active) | 81.1% | 16.5% | 20.4% | 39.2% | 27.9% | 25.2% | 40.6 | 11.5% | 40.6% | 20.9% | 10.8% | 79.7% | 38.6% |
| COc1cc(/C=C2\SC(=O)NC2=O)ccc1OCC(=O)Nc1ccc(C(=O)/C=C/c2cc3ccccc3nc2Cl)cc1 | 103% | 77% | 93.5% | 66.1% | 104% | 93.8% | 80.3% | 111% | 57.2% | 51.4% | 27.7% | -1.87% (active) | 84% | 109 | 52.9% | 104% | 92.6% | 104% | 99.1% | 97.9% |
| O=C(c1ccc(O)cc1)[C@@H]1[C@@H]2CCCN2[C@@]2(C(=O)N(C(=O)c3ccc(F)cc3)c3ccccc32)[C@H]1c1ccc(F)cc1 | 110% | 83.4% | 87.3% | 60.4% | 143% | 90% | 70.1% | 82.5% | 67.2% | 68% | 60.8% | 75.6% | 93.2% | 111 | 91.1% | 104% | 63.1% | – | 105% | 98.8% |
| Oc1ccc(CSc2nnc(-c3ccc(Oc4ccccc4)cc3)n2-c2ccccc2)c2cccnc12 | 37.6% | 14.8% | 19.1% | -5.33% (active) | 23.6% | 6.83% (active) | 13.1% | 35.2% | 10.3% | 18.7% | 45.8% | 7.82% (active) | 16.5% | 42.7 | 17.9% | 14.1% | 11.7% | 19.3% | 18.7% | 6.26% (active) |
| O=C(CSc1nnc(-c2ccc(Cl)cc2)n1-c1ccccc1)Nc1ccc(F)cc1 | 111% | 90.6% | 62.6% | 97.5% | 88.7% | 24.7% | 70.9% | 69.8% | 91.8% | 103% | 76.4% | 89.5% | 74% | 97.4 | 98.3% | 83.8% | 95.1% | – | 61.4% | 77.9% |
| O=C(/C=C1\C=CN(CCCCCCF)c2ccccc21)n1ccc2ccccc21 | 111% | 79% | 90.5% | 71.5% | 115% | 97.4% | 86.5% | 96.3% | 96.1% | 106% | 85.8% | 74.7% | 101% | 99.3 | 81.9% | 98.8% | 67.6% | 100% | 96.7% | 105% |
| COc1ccc(-c2nc(SCC(C)C)nc(N/N=C\c3cccc([N+](=O)[O-])c3)c2C#N)cc1 | 86.2% | 47.7% | 43.3% | -36.4% (active) | 91.4% | 8.66% (active) | 31.8% | 47.6% | 80.9% | 75.1% | 43.5% | 66.9% | 25.5% | 71.5 | 38.7% | 74% | 31.4% | – | 43% | 51.5% |
| Oc1ccc(CSc2nnc(-c3ccccc3)o2)c2cccnc12 | 35.4% | 33.1% | 32.1% | 1.52% (active) | 28.6% | 10.4% | 16.6% | 70.7% | 10% | 14.4% | 36.8% | 14.1% | 17.5% | 74 | 16.5% | 10.8% | 18.5% | 28.2% | -3.94% (active) | 11.1% |
| COc1ccc(-c2nc(SCCC(C)C)nc(N/N=C\c3ccc(O)cc3)c2C#N)cc1 | 104% | 93.1% | 67.6% | 76.8% | 157% | 60.9% | 78% | 92.5% | 54.7% | 64.5% | 25.5% | 42.7% | 47.6% | 101 | 74.9% | 109% | 68.5% | – | 67% | 55.1% |
| O=C1[C@H]2Cc3c([nH]c4ccccc34)[C@@H](c3c(Cl)cccc3Cl)N2C(=O)CN1C1CCN(Cc2ccccc2)CC1 | 114% | 96.2% | 73.3% | 75.9% | 46.2% | 93% | 67.6% | 102% | 21.7% | 20% | 32.7% | 60.3% | 74.5% | 107 | 83.9% | 115% | 70.3% | 109% | 87.6% | 92.8% |
| COc1ccc(N2CCN(C(=O)CSc3ccc(-c4nc5cc(C)c(C)cc5[nH]4)cn3)CC2)cc1 | 87.1% | 53.3% | 83.2% | 65.1% | 101% | 77.5% | 73.4% | 90.9% | 18.4% | 6.92% (active) | 43.6% | 17.1% | 56.4% | 93.5 | 37.6% | 94.6% | 68.2% | 80.4% | 94.8% | 49.3% |
| COc1cc(/C=C/C(=O)c2ccc(N3CCN(C)CC3)cc2)ccc1F | 115% | 88.4% | 81.2% | 56.5% | 124% | 79% | 63.6% | 98.7% | 53.8% | 88.5% | 28.3% | 28.4% | 88.9% | 81.6 | 75.9% | 99.3% | 56.6% | – | 104% | 82.8% |
| COc1cc(NC2=C(Cl)C(=O)c3nc(C)ccc3C2=O)cc(OC)c1 | 5.03% (active) | 74.7% | -63.3% (active) | -94.6% (active) | -50.1% (active) | -99.6% (active) | -96.5% (active) | 71.1% | 2.72% (active) | 8.29% (active) | -3.19% (active) | -39.7% (active) | -0.815% (active) | 22 | -93.3% (active) | 93.8% | -23.1% (active) | – | -32.8% (active) | -1.26% (active) |
| CC(C)Sc1nc(NC2CC2)c(C#N)c(-c2ccccc2)n1 | 124% | 101% | 57.8% | 48.5% | 123% | 29.1% | 68% | 64.5% | 85.1% | 92.6% | 96.5% | 91% | 84.9% | 84.4 | -8.11% (active) | 78.6% | 19.8% | – | 68.7% | 74.5% |
